# Where “and” joins values, the source holds several entries; their conditions need not be identical. Equal values may be shown once. Results filed as inconclusive are left out. A call without a number means that no potency is given here. A structure can be active in one record and inactive in another. Values without a mark were called inactive. Calls of active or inactive are those of the source. Calls come from the whole dose curve; as a rule, active = well fitted cell-killing curve with a large enough effect; inconclusive = small, poorly fitted or top-dose-only effect; inactive = no such curve, though single readings can be large or run the other way.
# Assay: qHTS of pediatric cancer cell lines to identify multiple opportunities for drug repurposing: Primary screen for A673 cells (AID 1347092); note: nearly all actives have a fitted effect of over 45% in size
# Conditions: A673 Ewing sarcoma viability, CellTiter-Glo ATP luminescence, 48 h; series mostly up to 46 µM
# Text: Drug repurposing or repositioning has been offered as a strategy for drug development in oncology programs. This approach has special potential for childhood cancers and other rare or orphan diseases, where the expected return on new drug development has been a disincentive to pharmaceuticals. […] In this project we exploit the poly-pharmacology of drugs to discover new indications via phenotypic screening of a panel of 19 well-characterized cell lines derived from solid tumors seen in children and adolescents. The goal is to identify approved drugs with previously unrecognized anticancer properties that has the potential to reveal new mechanisms and biological processes involved in carcinogenesis or drug resistance. We employed a titration-based paradigm (quantitative high-throughput screening or qHTS), where all compounds were tested at multiple concentrations for their effect on cell viability. Concentration-response curves (CRCs) were derived directly from the primary screen, and both potency and efficacy values were used to identify compounds with robust bioactivity profiles. We screened the NIH Chemical Genomics Center (NCGC) Pharmaceutical Collection (NPC) and Mechanism Interrogation Plate (MIPE) small molecule collections of approved and investigational compounds against these cell lines; and measured metabolically active cells after 48 hours of compound treatment as a proxy for cell viability. […] Assay Submitter: Nathalia J. Martinez, National Center for Advancing Translational Sciences, National Institutes of Health, Rockville, MD, USA; email: natalia.martinez@nih.gov. Shen, M et al. Quantitative high-throughput phenotypic screening of pediatric cancer cell lines identifies multiple opportunities for drug repurposing. Oncotarget 2017 Dec 19;9(4):4758-4772. PMID 29435139.
# The cells were obtained from University of North Carolina (UNC), Pediatric Preclinical Testing Program (PPT), and Coriell Institute (CI). qHTS cell viability assay: Cells were assayed in growth media at a density of 500-1,000 cells/well. Five microliters of cells were dispensed into 1,536-well, white, solid-bottom, TC-treated plates (Greiner Bio One) using a multidrop dispenser and incubated at 37 degrees C, 5% CO2, under a humidified atmosphere for 5 hours. Twenty-three nanoliters of compounds and controls (neutral control DMSO or positive control bortezomib at final concentration of 2.3 uM) were subsequently transferred by Kalypsys pintool. For primary screens, the MIPE collection was tested at 11-point dilutions (final concentrations range from 0.78 nM to 46 µM) and the NPC collection at 8-point dilutions (final concentrations range from 0.59 nM to 46 µM). Compounds tested in follow-up screens were assayed at 11-point dilutions. Cells were incubated for 48 hours, followed by addition of 3 uL of CellTiter-Glo (Promega). After a 15min incubation at room temperature, samples were analyzed for luminescence intensity using a ViewLux High-throughput CCD imager equipped with clear filters.
# Potency is the fitted concentration of half-maximal effect.
Structure (SMILES),Potency,"activity change, negative = cytotoxic"
Nc1cccc2c1CN(C1CCC(=O)NC1=O)C2=O (stereo not given),inactive,
C[C@H](Cn1cnc2c(N)ncnc21)OCP(=O)(O)O,inactive,
CN(C)C(=O)[C@H](O)[C@H](Cc1ccccc1)NC(=O)c1cc2cc(Cl)ccc2[nH]1,5.9 µM (active),
Cc1cccc(C#Cc2ccccc2)n1,inactive,
CC(C)Oc1ccc2c(=O)c(-c3ccccc3)coc2c1,inactive,
CC1(C)NC(=O)N(c2ccc([N+](=O)[O-])c(C(F)(F)F)c2)C1=O,inactive,
CCOC(=O)c1c(C)n(C)c2ccc(O)cc12,inactive,
COc1cc2c(cc1OC)C1CC(=O)C(CC(C)C)CN1CC2 (stereo not given),inactive,
O=c1ccc2ccc(O)c(O)c2o1,5.9 µM (active),
Clc1ccc2c(N3CCN(CCCN4CCN(c5ccnc6cc(Cl)ccc56)CC4)CC3)ccnc2c1,inactive,
O=C1CCc2ccc(OCCCCN3CCN(c4cccc(Cl)c4Cl)CC3)cc2N1,inactive,
O=C(O)c1cccnc1Nc1cccc(C(F)(F)F)c1,inactive,
CNC[C@H](O)c1ccc(O)c(O)c1,42.9 µM (active),
CC1Cc2ccccc2N1NC(=O)c1ccc(Cl)c(S(N)(=O)=O)c1 (stereo not given),inactive,
CCCCN(CCCC)CCC(O)c1cc2c(Cl)cc(Cl)cc2c2cc(C(F)(F)F)ccc12 (stereo not given),inactive,
Nc1ccn([C@@H]2O[C@H](CO)[C@@H](O)C2O)c(=O)n1 (stereo not given in full),inactive,
COc1ccc2cc([C@H](C)C(=O)O)ccc2c1,inactive,
CCc1nc(N)nc(N)c1-c1ccc(Cl)cc1,10.6 µM (active) and 14.8 µM (active),
O=C(CS(=O)Cc1ccco1)NCC=CCOc1cc(CN2CCCCC2)ccn1 (stereo not given),inactive,
CC(C)(S)[C@@H](N)C(=O)O,inactive,

Structure (SMILES),Potency,"activity change, negative = cytotoxic"
Oc1ccc2ccccc2c1SSc1c(O)ccc2ccccc12,18.7 µM (active),
O=C1c2c(O)cc(O)cc2OC(c2ccc(O)c(O)c2)C1O (stereo not given),inactive,
Cc1c(C(=O)NN2CCCCC2)nn(-c2ccc(Cl)cc2Cl)c1-c1ccc(Cl)cc1,4.69 µM (active),
CC(C)C[C@H](NC(=O)[C@H](Cc1ccccc1)NC(=O)c1cnccn1)B(O)O,0.0531 µM (active),
Cc1cc(C2CCCCC2)n(O)c(=O)c1,2.96 µM (active),
Nc1nc(OCc2ccccc2)c2[nH]cnc2n1,18.7 µM (active),
CCN(CCO)CCCC(C)Nc1ccnc2cc(Cl)ccc12 (stereo not given),2.35 µM (active),4.16% [at 4.84 µM]
Nc1ncn([C@H]2C[C@H](O)[C@@H](CO)O2)c(=O)n1,inactive,
CCCOc1ccc2nc(NC(=O)OC)[nH]c2c1,33.5 nM (active) and 11.8 nM (active),
Cc1nccn1CC1CCc2c(c3ccccc3n2C)C1=O (stereo not given),inactive,
Oc1ccc(-c2nc(-c3ccc(F)cc3)c(-c3ccncc3)[nH]2)cc1,14.8 µM (active),
O=C(O)c1cccc(-c2noc(-c3ccccc3F)n2)c1,inactive,
Nc1nc(N)c(N=O)c(OCC2CCCCC2)n1,7.43 µM (active),
c1cnc2cc3c(cc2n1)C1CNCC3C1,inactive,
Cc1cc(=O)oc2cc(O)ccc12,inactive,
O=Nc1c(-c2c(O)[nH]c3cc(Br)ccc23)[nH]c2ccccc12,2.35 µM (active),
O=C(O)CCNC(=O)c1ccc(N=Nc2ccc(O)c(C(=O)O)c2)cc1,inactive,
Cc1cc2c(s1)Nc1ccccc1N=C2N1CCN(C)CC1,inactive,
CC(=O)NC[C@H]1CN(c2ccc(N3CCOCC3)c(F)c2)C(=O)O1,inactive,

# Reference: PubChem BioAssay (NCATS)
